Experimental data reported in the supplement of paper PMC9262897, “Low-cost anti-mycobacterial drug discovery using engineered E. coli” (Nature Communications, 2022).
Structures can show the parent of a compound that is named as a salt. ± gives the standard deviation of the averaged measurements.

What was measured:
Test in all cases: growth (OD600 after 10 h); higher = more growth (less inhibition)
[1] = tested on: E. coli TESEC Alr+ wild-type control; settings: compound 0.1 mM; raw OD600 reference: median of DMSO wells 0.241, cell-free background 0.041
Description: (§1)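 TESEC Mtb Alr E. coli, or the Alr+ wild-type control, in 384-well plates with Prestwick library compounds at 0.1 mM and 1% DMSO, across arabinose induction levels of 1E3 to 1E7 nM. Growth is read as OD600 after 10 h at 37 °C in triplicate biological replicates.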

E. coli TESEC Mtb Alr [2] = settings: compound 0.1 mM
Description: as §1

E. coli TESEC Mtb Asd = settings: compound 0.1 mM
Description: (§2)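 TESEC E. coli strains in which the native enzyme is deleted and replaced by arabinose-inducible Mtb Asd, DapB, CysH or TrpD, each grown in its selective medium. Strains were screened against the Prestwick library at 0.1 mM and 1% DMSO in 384-well format at low and high arabinose induction. Growth is read as OD600 after 10 h in triplicate.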

E. coli TESEC Mtb DapB = settings: compound 0.1 mM
Description: as §2

[3] = tested on: E. coli TESEC Alr+ wild-type control; settings: compound 0.1 mM; raw OD600 reference: median of DMSO wells 0.49, cell-free background 0.052
Description: (§3)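 TESEC Mtb Alr E. coli (ΔaraC ΔtolC ΔentC Δalr ΔdadX, arabinose-inducible Mtb Alr) or the Alr+ wild-type control strain, grown in defined M9-fructose medium without D-alanine in 96-well plates with Prestwick library compounds at 0.1 mM and 1% DMSO. Low Alr induction is 0.1 µM arabinose and high induction is 10 mM arabinose.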

E. coli TESEC Mtb Alr [4] = settings: compound 0.1 mM; remark: listed apart in the source
Description: as §3

[5] = arabinose 1000 nM, raw OD600 reference: median of DMSO wells 0.294, cell-free background 0.041
[6] = arabinose 10000 nM, raw OD600 reference: median of DMSO wells 0.264, cell-free background 0.041
[7] = arabinose 100000 nM, raw OD600 reference: median of DMSO wells 0.201, cell-free background 0.041
[8] = arabinose 1000000 nM, raw OD600 reference: median of DMSO wells 0.193, cell-free background 0.041
[9] = arabinose 10000000 nM, raw OD600 reference: median of DMSO wells 0.146, cell-free background 0.041
[10] = arabinose induction (level): High, raw OD600 reference: median of DMSO wells 0.331, cell-free background 0.041
[11] = arabinose induction (level): Low, raw OD600 reference: median of DMSO wells 0.417, cell-free background 0.041
[12] = arabinose induction (level): High, raw OD600 reference: median of DMSO wells […], cell-free background 0.041
[13] = arabinose induction (level): Low, raw OD600 reference: median of DMSO wells 0.227, cell-free background 0.041
[14] = arabinose 100 nM, raw OD600 reference: median of DMSO wells 0.413, cell-free background 0.052
[15] = arabinose 10000000 nM, raw OD600 reference: median of DMSO wells […], cell-free background 0.052

Structure (SMILES)	growth [1]	growth (E. coli TESEC Mtb Alr [2]; [5])	growth (E. coli TESEC Mtb Alr [2]; [6])	growth (E. coli TESEC Mtb Alr [2]; [7])	growth (E. coli TESEC Mtb Alr [2]; [8])	growth (E. coli TESEC Mtb Alr [2]; [9])	growth (E. coli TESEC Mtb Asd; [10])	growth (E. coli TESEC Mtb Asd; [11])	growth (E. coli TESEC Mtb DapB; [12])	growth (E. coli TESEC Mtb DapB; [13])	growth [3]	growth (E. coli TESEC Mtb Alr [4]; [14])	growth (E. coli TESEC Mtb Alr [4]; [15])
CC(=O)CCCCn1c(=O)c2c(ncn2C)n(C)c1=O [Pentoxifylline]	0.2306 ± 0.0011	0.276 ± 0.0075	0.2728 ± 0.0025	0.203 ± 0.013	0.187 ± 0.0042	0.134 ± 0.0031	0.297 ± 0.079	0.387 ± 0.029	0.2 ± 0.024	0.207 ± 0.019	0.489 ± 0.096	0.431 ± 0.0088	0.363 ± 0.006
CN1CCc2cccc3c2[C@H]1Cc1ccc(O)c(O)c1-3 [R(-) Apomorphine hydrochloride hemihydrate]	0.0618 ± 0.002	0.292 ± 0.0093	0.254 ± 0.0078	0.181 ± 0.019	0.0652 ± 0.0022	0.14 ± 0.0033	0.152 ± 0.027	0.147 ± 0.066	0.16 ± 0.0062	0.174 ± 0.021	0.467 ± 0.025	0.407 ± 0.0077	0.199 ± 0.11
CC(C(=O)O)c1ccc2c(c1)[nH]c1ccc(Cl)cc12 (stereo unspecified) [Carprofen]	0.0924 ± 0.0058	0.116 ± 0.006	0.107 ± 0.0066	0.1024 ± 0.001	0.0781 ± 0.0038	0.111 ± 0.0039	0.171 ± 0.015	0.168 ± 0.044	0.201 ± 0.0073	0.215 ± 0.011	0.594 ± 0.029	0.409 ± 0.0018	0.149 ± 0.025
C[C@H](Cc1cc2c(c(C(N)=O)c1)N(CCCO)CC2)NCCOc1ccccc1OCC(F)(F)F [Silodosin]	0.1773 ± 0.001	0.251 ± 0.0074	0.273 ± 0.0053	0.171 ± 0.019	0.158 ± 0.015	0.14 ± 0.0083	0.302 ± 0.092	0.474 ± 0.012	0.201 ± 0.02	0.206 ± 0.033	0.442 ± 0.056	0.407 ± 0.011	0.329 ± 0.018
COc1ccc(CN2CCN(C(c3ccc(F)cc3)c3ccc(F)cc3)CC2)c(OC)c1OC [Lomerizine hydrochloride]	0.119 ± 0.0034	0.126 ± 0.0034	0.0765 ± 0.0014	0.137 ± 0.0039	0.05757 ± 0.00049	0.0717 ± 0.0016	0.0685 ± 0.0042	0.0562 ± 0.0023	0.0966 ± 0.0085	0.0956 ± 0.013	0.233 ± 0.0047	0.248 ± 0.018	0.0708 ± 0.013
CCN(CC)C(=O)N1CCN(C)CC1 [Diethylcarbamazine citrate]	0.255 ± 0.0031	0.274 ± 0.031	0.275 ± 0.015	0.196 ± 0.017	0.191 ± 0.0045	0.148 ± 0.0047	0.333 ± 0.092	0.487 ± 0.02	0.188 ± 0.0069	0.226 ± 0.025	0.549 ± 0.066	0.411 ± 0.0087	0.33 ± 0.014
COc1ccc([C@@H]2CC(=O)c3c(O)cc(O[C@@H]4O[C@H](CO[C@@H]5O[C@@H](C)[C@H](O)[C@@H](O)[C@H]5O)[C@@H](O)[C@H](O)[C@H]4O)cc3O2)cc1O [Hesperidin]	0.223 ± 0.0074	0.289 ± 0.016	0.251 ± 0.0089	0.205 ± 0.0089	0.177 ± 0.0064	0.145 ± 0.0031	0.22 ± 0.035	0.284 ± 0.06	0.188 ± 0.011	0.251 ± 0.034	0.521 ± 0.053	0.407 ± 0.0099	0.388 ± 0.028
